Pf growth 96h – Primary qHTS for delayed death inhibitors of the malarial parasite plastid, 96 hour incubation. 320,000 tested, 6.9% active. P. falciparum luciferase reporter growth, 96 h. Potency, µM (series often up to 28.7 µM), for the others: at the highest dose activity change, negative = inhibition, hits mostly inhibitors; also: potency is read from the fitted curve at half-maximal effect
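96 h incubation, 37 C, 5% CO2, of luciferase-reporter P. falciparum-infected RBCs (2% hematocrit, 0.05% parasitemia final) with test compounds; endpoint luminescence.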
HCV inh – qHTS Assay for Inhibitors of Hepatitis C Virus (HCV); Potency, µM (titrated, usually from 41.8 µM), for inactives: at the top dose activity change, negative = inhibition, usual class: inhibitors; AID 651820, 2012; 340,000 tested, 3.4% active; Huh7.5.1 HCVcc-Cre infection, luciferase reporter, 44 h; also: potency is read from the fitted curve at half-maximal effect
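1,000 cells/well; 4 h culture; + compound; + HCVcc-Cre (~0.5 moi); 44 h; luciferase substrate, RT 15 min; read 15 sec.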
LASV entry inh – qHTS for Inhibitors of binding or entry into cells for Lassa Virus | 300,000 tested, 1.2% active | Potency, µM (doses to about 37.9 µM), for the others: top-dose activity change, negative = inhibition, usual class: inhibitors | Lassa virus pseudotype entry inhibition, cell reporter; calls by dose curve; tested in HEK293 cells; also: potency is read from the fitted curve at half-maximal effect; nearly all actives have a fitted effect of over 50% in size
MARV entry inh – qHTS for inhibitors of binding or entry into cells for Marburg Virus | Potency, µM (series often up to 37.8 µM), without a hit: top-dose activity change, negative = inhibition, most hits filed as inhibitors | Marburg virus pseudotyped entry inhibition, cell reporter | 300,000 tested, 1.8% active; calls by dose curve; tested in HEK293 cells; also: potency is read from the fitted curve at half-maximal effect
Pf growth 48h – Primary qHTS for delayed death inhibitors of the malarial parasite plastid, 48 hour incubation; P. falciparum luciferase growth in erythrocytes, 48 h; Potency, µM (doses to about 28.7 µM), inactives show at the top dose activity change, negative = inhibition, usual class: inhibitors; 310,000 tested, 5.9% active; also: potency is read from the fitted curve at half-maximal effect
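Erythrocytes infected with P. falciparum carrying an integrated firefly luciferase reporter (2% hematocrit, 0.1% parasitemia final) were exposed to compounds in RPMI 1640 with 0.5% Albumax at 37 C, 5% CO2. Growth inhibition was scored as reduced luminescence.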
HCMV antiviral – qHTS Assay for inhibitors of the human cytomegalovirus (HCMV). HFF cells, HCMV-luciferase reporter, 72 h; hits give low values. activity change, negative = inhibition, % at 57.5 µM. 410,000 tested, 4.5% active. AID 1259415, 2018; in the data active = activity change below about -60%; inconclusive = no clear call, values can overlap the other calls; inactive = above about -39%
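HFF cells seeded 16 h at 37C, treated with compounds, infected with luciferase-reporter HCMV at MOI 1 PFU/cell; luciferase read at 72 h post infection, normalized to buffer-only and Salinomycin controls.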
The depositor's hits bear a star; i = inactive; ? = inconclusive; / = not tested or not shown; [ ] = another dose, or the depositor's remark. Shown are actives, neighbours in structure and some others; about 14% of the full set was active somewhere. Unless noted, calls follow the shape of the dose curve; as a rule, active = well fitted inhibition curve with a large enough effect; inconclusive = small, poorly fitted or top-dose-only effect, or another doubt; inactive = no such curve, though single readings can be large or run the other way. % is scaled to controls: 0 for no effect and ±100 for the full control effect.

SMILES	Pf growth 96h	HCV inh	LASV entry inh	MARV entry inh	Pf growth 48h	HCMV antiviral
Cc1c(NC(=O)NCCN2C(=O)C3C4C=CC(C4)C3C2=O)c(=O)n(-c2ccccc2)n1C (centres undefined)	15µM*	5%	/	/	/	-29
COCCNC(=O)COC(=O)C1=Cc2ccccc2OC1	?	13µM*	-6%[46.1 µM]	?	6%	-27
CCc1ccccc1Nc1nc(N)nc(COC(=O)CCNS(=O)(=O)c2ccccc2)n1	?	3%	10%	?	12µM*	-24
Cc1noc(C)c1COc1ccccc1C(=O)NC1CCC(C)CC1 (centres undefined)	4.1µM*	5%	/	/	?	4
Cc1cc(C)cc(OCCOCCn2c(-c3ccc(Cl)cc3)nc3ccccc3c2=O)c1	/	/	-23%[46.1 µM]	7.1µM*	/	14
CC(C)(C)c1ccc(C(=O)N/C(=C\c2cccs2)C(=O)NCc2ccco2)cc1	8.3µM*	-28%	-41%	-23%	?	-11
CC(=O)NNC(=S)NC(=O)C(c1ccccc1)c1ccccc1	?	?	/	/	2.1µM*	?
CC(=O)c1ccc2c3c(cccc13)CC2	35%	-15%	-2%	17%[46.1 µM]	-1%	13
CCN(CC)S(=O)(=O)c1ccc(N2CCN(c3ccccc3O)CC2)nc1	13µM*	11µM*	-21%[46.1 µM]	?	?	-40
CCOC(=O)N1CCN(C(=O)C2CCCN(S(=O)(=O)c3ccccc3)C2)CC1 (centres undefined)	/	-37%	0%	13%	-11%	?
CCOc1ccccc1N(CC)C(=O)Cn1ncc2c1-c1ccccc1OC2	/	/	/	-14%[46.1 µM]	/	-18
Cn1c(-c2ccc(Cl)cc2)cnc1N	/	?	-11%	25%	?	-6
COc1ccc(NC(=O)C2CCCN(c3ncccn3)C2)cc1 (centres undefined)	-3%	6%	?	?	59%	89
COC(=O)COc1c(Cl)cc(Cl)c2ccc(C)nc12	-30%	5%	-2%[46.1 µM]	12%[46.1 µM]	0%	9
CC(NC(=O)c1ccccc1Cl)C(=O)N1CCN(Cc2ccc3c(c2)OCO3)CC1 (centres undefined)	-6%	-15%	8%	4%	5%	19
CCCCOP(=O)(OCCCC)C1(NS(=O)(=O)c2ccccc2)C=CC(=O)c2ccccc21 (centres undefined)	?	-12%	?	?	10µM*	15
C[C@@H]1C=CCCO[C@]12C(=O)N(Cc1ccccc1C(F)(F)F)c1ccccc12	/	/	/	-12%[14.2 µM]	/	?
COc1ccc(NC(=O)c2oc3ccccc3c2NC(=O)C2CCCO2)cc1OC (centres undefined)	43%	?	?	?	?	?
COc1ccc(NC(=O)c2ccc(CN(c3cc(Cl)ccc3C)S(=O)(=O)c3ccccc3)cc2)cc1OC	-5%	5%	-18%	4.1µM*	?	-18
CCCCN(CC)CCCNC(=O)c1nn(-c2ccc(OC)cc2)c(=O)c2c1c1ccccc1n2C	/	/	19%[46.1 µM]	-6%[46.1 µM]	/	6
CCOC(=O)[C@]12CCCC=C1N(Cc1ccccc1)C(=O)[C@H](CC(=O)NCCCCc1ccccc1)C2	/	/	/	/	/	-16
Cn1cc(C(=O)N2CCc3ccccc3C2)c(=O)c2cc(S(=O)(=O)N3CCCCC3)ccc21	3.7µM*	/	-1%	-29%	-17%	/
O=C1CC(c2ccccc2C(F)(F)F)c2c(c3ccccc3[nH]c2=O)O1 (centres undefined)	/	/	11%[46.1 µM]	15%[46.1 µM]	/	-1
C=CCOc1c(CNc2ncn[nH]2)cccc1OCC	9.3µM*	13%	?	-25%	-24%	-11
CC(=O)Oc1ccc(OC(C)=O)c(SCCCCCN2CCOCC2)c1	7.4µM*	11µM*	?	16µM*	5.2µM*	?
Cc1ccccc1OCC(=O)Nc1ccc(OCc2cc(=O)n3ccccc3n2)cc1	/	/	26%[46.1 µM]	/	/	-30

Assay outcomes: PubChem, National Center for Advancing Translational Sciences (NCATS)
